The results in this text go back to PubChem BioAssay (EPA / NIEHS).

Molecules are shown by their SMILES. The source made the active and inactive calls. How the source made its calls: active means hit-call score of the fitted dose curve at least 0.9, where 1 is the maximum; inactive means score below 0.9.

The experiment is described as follows: ATG_DR4_LXR_CIS: Attagene CIS-FACTORIAL HepG2 Assay for human Liver X Receptor (LXR), DR4 submotif (AID 2282929). Particulars: HepG2 Attagene DR4 cis-reporter, mRNA transcription; actives raise or lower the signal. As to the method: ATG_CIS is a cell-based, multiplexed-readout assay that uses HepG2, a human liver cell line, with measurements taken at 24 hours after chemical dosing in a 24-well plate.ATG_DR4_LXR_CIS is one of 52 assay component(s) measured or calculated from the ATG_CIS assay. It is designed to make measurements of mRNA induction, a form of inducible reporter, as detected with fluorescence intensity signals by Reverse transcription polymerase chain reaction (RT-PCR) and Capillary electrophoresis technology.Data from the assay component ATG_DR4_LXR_CIS was analyzed into 1 assay endpoint. This assay endpoint, ATG_DR4_LXR_CIS, was analyzed with bidirectional fitting relative to DMSO as the negative control and baseline of activity. Using a type of inducible reporter, measures of mRNA for gain or loss-of-signal activity can be used to understand the reporter gene at the transcription factor-level as they relate to the gene NR1H2 and NR1H3. Furthermore, this assay endpoint can be referred to as a primary readout, because this assay has produced multiple assay endpoints where this one serves a reporter gene function. To generalize the intended target to other relatable targets, this assay endpoint is annotated to the nuclear receptor intended target family, where the subfamily is non-steroidal.
Human liver HepG2 cells are transiently transfected with multiple reporter transcription units (MRTUs) in 6-well plates using FuGene 6 reagent (Roche; 3 ml FuGene/1 mg DNA). The MRTU constructs are regulated by a cis-regulating element (promoter). […] A major difference between the CIS and TRANS system is that in CIS activities of endogenous TFs are measured, whereas the TRANS assay evaluates changes in activities of exogenous, chimeric NR-Gal4 proteins. […] At the end of 24 hour incubation, total RNA was isolated using TriZol reagent (Invitrogen). The isolated RNA is then reverse-transcribed using oligo(dT) primer and Mo-MLV reverse transcriptase (Invitrogen) with DNAse I (Ambion) treatment for 30 min. The one-tenth of the produced cDNA was amplified by PCR using Taq DNA polymerase (Invitrogen) and two reporter sequence-specific primers. The PCR products were fluorescently labeled by primer extension with 6-arboxyfluorescein (6-FAM) 5'-labeled reporter sequence-specific primer (2 min at 95 C, 20 s at 68 C and 10 min at 72 C) and these products were digested with 5U of HpaI (New England Biolabs) for 2h at 37 C. The fragments were purified using Qiaquick PCR columns (Qiagen), analyzed on an ABI 3130xL genetic analyzer (Applied Biosystems) with peak positions identified by using a set of X-rhodamine (ROX)-labeled MapMarker1000 molecular weight standards (BioVentures). The raw capillary electrophoresis data was processed using Attagraph software (Attagene).
For the molecule `C[Si](C)(C)N[Si](C)(C)C`, the molecule was classed as inactive.

Take `C=Cc1ccc(OC(C)=O)cc1`: the molecule was called inactive.

Turning to `CC(C)C(=O)OCCOc1ccccc1`, the outcome was inactive.

With `CCCCCC[C@@H](O)C/C=C\CCCCCCCC(=O)OCC(O)CO` (stereo not given in full), the AC50 is 163 µM (active).

Consider `C=CC(=O)OCCCCCCCC(C)C`, for which the AC50 is 160 µM (active).

Regarding `CCCCCCCCCC(C)=O`, the molecule was called inactive.

As for `COc1ccc(-c2coc3cc(O)cc(O)c3c2=O)cc1`, the call was inactive.

With `Nc1ccc(C(=O)OCCCOC(=O)c2ccc(N)cc2)cc1`, the result was inactive.

With `CCC[Si](OC)(OC)OC`, the call was inactive.

Consider `CCCCC(CC)COS(=O)(=O)O` (stereo not given), for which the molecule was called inactive.

With `C=CC(=O)OCCCCCCCCCC`, the molecule was called inactive.

Turning to `O=C1c2ccccc2C(=O)c2cc(S(=O)(=O)O)ccc21`, the result was inactive.

Regarding `CCN(CC)c1cccc(C)c1`, the outcome was inactive.

For `CC(=O)CCC=C(C)C`, the result was inactive.

As for `CCc1cccc(C)c1N(C(=O)CS(=O)(=O)O)C(C)COC` (stereo not given), the outcome was inactive.

`CCOC(=O)c1ccccc1C`: the molecule was classed as inactive.

Regarding `Clc1cc(Cl)c(Cl)c(Cl)c1Cl`, the outcome was inactive.

Consider `c1ccc(Nc2cccc3ccccc23)cc1`, for which the call was inactive.

Take `CCCCCCCCC(CO)CCCCCC` (stereo not given): the half-maximal activity concentration (AC50) was 53 µM (active).

With `CC(C)(O)Cc1ccccc1`, the outcome was inactive.

With `CC(C)OC(=O)c1ccccc1`, the molecule was classed as inactive.

`CN(C)c1ccc2nc3ccc(=[N+](C)C)cc-3sc2c1`: the result was inactive.

Consider `CCC(C)c1ccccc1` (stereo not given), for which the outcome was inactive.

In the case of `CCCCCCCCCCCCC`, the call was inactive.

For the molecule `CC(=O)OCc1ccccc1`, the result was inactive.

Take `CCCc1ccc(O)c(OC)c1`: the AC50 is 33.8 µM (active).

With `CCCSSCCC`, the molecule was classed as inactive.

As for `C=C(C)C1CC=C(C)C(OC(C)=O)C1` (stereo not given), the molecule was called inactive.

In the case of `CC1(C)CC(O)CC(C)(C)N1[O]`, the molecule was classed as inactive.

On to `CCCCCCCCCCCCc1ccc(O)cc1`, for which the molecule was called inactive.

As to `CCN1CCCC1=O`, the molecule was called inactive.

Take `COc1nccnc1CC(C)C`: the outcome was inactive.

Consider `CCNc1nc(NC(C)(C)C)nc(OC)n1`, for which the call was inactive.

Consider `CC(CC(C)C)=NO`, for which the call was inactive.

In the case of `CCC1COC(=O)O1` (stereo not given), the molecule was called inactive.

In the case of `COC(=O)C=Cc1ccccc1`, the call was inactive.

On to `Cc1cc(C)n(CO)n1`, for which the call was inactive.

`N=C1C=CC(=C(c2ccc(N)cc2)c2ccc(N)cc2)C=C1`: the half-maximal activity concentration (AC50) was 27.6 µM (active).

Consider `O=C(O)/C=C/c1ccccc1`, for which the molecule was called inactive.

`C=C(C)[C@@H]1CC=C(C)CC1`: the outcome was inactive.
